Inconclusive results are not listed. Calls of active or inactive are those of the source. The calls were made as follows: active = hit-call score of the fitted dose curve at least 0.9, where 1 is the maximum; inconclusive = response in the unintended direction; inactive = score below 0.9.
System: not listed separately
Assay: TOX21_p53_BLA_p5_viability: Viability Assessment in the Tox21 HCT-116 p53 Agonism Beta-lactamase Assay, Phase 5 (AID 2283600)
Outline: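 Decreased CellTiter-Glo luminescence denotes lost viability. Exposure: 16 h at 37C, 5% CO2, with compounds from DMSO stocks diluted 217-fold in wells of 4000 cells.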

Compound | outcome
CCCCN(CCO)CCO | inactive
c1coc(CNc2ncnc3nc[nH]c23)c1 | inactive
Cc1cccc(O)c1 | inactive
O=S1(=O)CC=CC1 | inactive
OC[C@H]1O[C@@H](O[C@H]2[C@H](O)[C@@H](O)[C@H](O)O[C@@H]2CO)[C@H](O)[C@@H](O)[C@H]1O | inactive
CCCCCCCCCCCCN1CCOCC1 | inactive
CCCCCCC(O)CCOC(C)=O (centres undefined) | inactive
CCCCCCCCCO | inactive
CC(=O)OC(C)(C)C1CC=C(C)CC1 (centres undefined) | inactive
CC(C)COC(=O)c1ccccc1O | inactive
Cc1ccc(C(C)(C)O)cc1 | inactive
CC1=CC(O)CC(C)(C)C1 (centres undefined) | inactive
C=C/C(C)=C/C/C=C(\C)CCC=C(C)C | inactive
CCCCCCOC(C)=O | inactive
C=C(C)C(=O)OCCN(C)C | inactive
O=S(=O)(O)CCCN1CCOCC1 | inactive
CCOc1ccc(NC(C)=O)cc1 | inactive
CN(C)C | inactive

Target: Cellular tumor antigen p53 (Homo sapiens) (UniProt P04637)
Sequence (P04637 whole entry, looked up): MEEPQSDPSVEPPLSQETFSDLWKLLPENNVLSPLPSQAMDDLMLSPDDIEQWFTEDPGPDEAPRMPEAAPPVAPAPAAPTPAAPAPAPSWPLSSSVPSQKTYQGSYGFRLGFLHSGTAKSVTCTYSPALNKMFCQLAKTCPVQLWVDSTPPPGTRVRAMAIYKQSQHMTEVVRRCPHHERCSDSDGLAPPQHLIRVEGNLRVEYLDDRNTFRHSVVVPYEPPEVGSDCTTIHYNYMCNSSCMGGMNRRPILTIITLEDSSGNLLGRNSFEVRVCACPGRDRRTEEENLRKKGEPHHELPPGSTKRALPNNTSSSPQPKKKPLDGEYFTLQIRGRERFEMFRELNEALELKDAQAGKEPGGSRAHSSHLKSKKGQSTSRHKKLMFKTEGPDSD
Assay: TOX21_p53_BLA_p4_ratio: Tox21 HCT-116 p53 Agonism Beta-lactamase Assay, Ratio, Phase 4 (AID 2283601)
Outline: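 HCT-116 p53 beta-lactamase reporter cells (4000/well) preincubated 5 h, then compound (217-fold dilution of DMSO stock) for 16 h at 37C. CCF4-AM substrate added 2 h at room temperature; 460/530 nm emission ratio fitted upward versus DMSO.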

Compound | outcome
S=c1[nH][nH]c(=S)s1 | inactive
C=CCOCC(O)CO (centres undefined) | inactive
c1coc(CNc2ncnc3nc[nH]c23)c1 | inactive
CN(C)c1ccc(C=O)cc1 | inactive
N=C1N=C(N)c2ccccc21 | inactive
O=S1(=O)CC=CC1 | inactive
CC(C)CCOC(=O)CC(C)C | inactive
CCCCCCC(O)CCOC(C)=O (centres undefined) | inactive
CC(=O)OC(C)(C)C1CC=C(C)CC1 (centres undefined) | inactive
CC(C)COC(=O)c1ccccc1O | inactive
Cc1ccc(C(C)(C)O)cc1 | inactive
CC1=CC(O)CC(C)(C)C1 (centres undefined) | inactive
CCc1cccc(O)c1 | inactive
CCOC(=O)COC(=O)c1ccccc1C(=O)OCC | inactive
CCCCCCOC(C)=O | inactive
Cc1cc(N)n(-c2ccccc2)n1 | inactive
CCCCCCCCCCCCOCCOS(=O)(=O)O | inactive
CCCCN(CCCC)CCCCCCN(CCCC)CCCC | inactive
CCCCCc1cccc(=O)o1 | inactive
CC(C)Cc1ccccc1 | inactive
O=S(=O)(O)CCCN1CCOCC1 | inactive
CCOc1ccc(NC(C)=O)cc1 | inactive
CCCCOCCOCCOCCO | inactive
C=CCCCCCCCCC(=O)OCC | inactive
CN(C)C | inactive
CCCCCCCOC(C)=O | inactive
